Source: PubChem BioAssay AID430 (Sanford-Burnham Center for Chemical Genomics, 2006)
Hit rate of the full screen: of about 63,000 compounds, about 1,100 (1.7%) were called active. The sample as a whole holds a higher share of actives than the screen did. Measured potencies and affinities stand elsewhere. A number with no mark means an inactive call. Cut-off read from the data, not from the text of the source: active = cytotoxicity above about 50%; inactive = the rest.

Experiment: cytotoxicity in HPDE-C7 cells, cell-based, fluorescence, HTS (AID 430);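 note: cells exposed to compound for 48 hours before viability readout; 0% = vehicle and 100% = reference cytotoxic drug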
Settings: HPDE-C7 pancreatic duct cells viability, at 10 µM, hits give high values

Row | SMILES | cytotoxicity
1 | O=C(NCc1ccc2c(c1)OCO2)c1ccc2c(=O)n(C3CCCC3)c(=O)[nH]c2c1 | 2.7%
2 | CC1=CC(C)(C)N2C(=O)C3(C(C#N)=C(N)Oc4cc(C)oc(=O)c43)c3cccc1c32 (centres undefined) | 1.3%
3 | COc1ccc(C(CC(=O)O)NC(=O)c2ccco2)cc1OC (centres undefined) | -6.5%
4 | O=C(Nc1nc2c(s1)COc1ccccc1-2)c1cccs1 | 9.6%
5 | CC(=O)OCCNc1cc(N2CCN(C)CC2)c2noc3c2c1C(=O)c1ccccc1-3 | 7.3%
6 | Cc1ccc(-c2nnc(SCc3ccccc3F)o2)cc1 | 1.8%
7 | CCSc1cc(C2C(C#N)=C(N)OC(C)=C2C(=O)OC)c(C)o1 (centres undefined) | 3.5%
8 | COc1cccc(-c2nnc(NC(=O)c3ccccc3Br)o2)c1 | 22.6%
9 | Cc1cccc(N2C(=O)SC(N(C)c3ccccc3)C2=O)c1 (centres undefined) | -8.6%
10 | FC(F)(F)c1ccc2c(c1)nc1n2CCCC1 | -20.5%
11 | CCOc1ccc(-n2nnnc2SCC(=O)c2ccccc2)cc1 | 59.8% (active)
12 | COCCN1C=C(C(=O)OC)C(c2ccc(OC)c(OC)c2)C(C(=O)OC)=C1 | -14.4%
13 | CCC1CCCCN1C(=O)Cn1c(=O)n(CCC(=O)NCc2ccco2)c(=O)c2sccc21 (centres undefined) | -4.6%
14 | CCNC(=O)c1cc2c(=O)n3cccc(C)c3nc2n1C | -0.7%
15 | N#Cc1c(NC(=O)Cn2c(=O)oc3ccccc32)oc(-c2ccccc2)c1-c1ccccc1 | 72% (active)
16 | O=C(Nc1ccncc1)c1cccc(F)c1 | -0.4%
17 | CCCNS(=O)(=O)c1ccc(OCC(=O)NCc2ccc3c(c2)OCO3)cc1 | 6.3%
18 | CCC(=O)Nc1c(C#N)c2nc3ccccc3nc2n1-c1ccccc1C | 2.9%
19 | CCc1ccc(S(=O)(=O)NCc2csc(-c3cccnc3)n2)s1 | -5%
20 | OCCN(Cc1ccccc1)Cc1cccc(F)c1 | -3.2%
21 | Cc1cc(C(=O)OCC(=O)N2CCN(c3ccccc3)CC2)c2ccccc2n1 | -8.3%
22 | CN(C)/C=C1\C(=O)c2ccc(N(C)C)nc2CC1c1ccccc1 (centres undefined) | 60.7% (active)
23 | CC(C)OC(=O)c1cn(-c2ccccc2)nc1-c1ccco1 | 4.8%

Row | SMILES | cytotoxicity
24 | CN1CCN(c2ncnc3c2sc2nc(N4CCCC4)c4c(c23)CC(C)(C)OC4)CC1 | -7.2%
25 | CCOC(=O)C1=C(C)NC(C)=C(C(=O)OCC)C1c1ccc(OC)cc1 | 11.1%
26 | COc1ccc(Cl)cc1NC(=O)N1CCN(S(C)(=O)=O)CC1 | -6.5%
27 | CCCCn1c(=O)[nH]c(=O)c2c1nc(-c1ccc(C#N)cc1)n2C1CCCC1 | -7%
28 | Cc1nc(NCCNC(=O)c2ccco2)c2c(C)c(C)sc2n1 | -13.6%
29 | CCOC(=O)CC(=O)CSc1nc(N)c(C#N)c(-c2ccc(Cl)cc2)c1C#N | 54.7% (active)
30 | OC1(c2cccc(C(F)(F)F)c2)CCN(c2ncnc3c2[nH]c2ccccc23)CC1 | 123% (active)
31 | COCc1nc(-c2cc(OC)c(OC)c(OC)c2)no1 | -19%
32 | Cc1cc(C)nc(N2CCC(CNC(=O)CCc3ccccc3)CC2)n1 | -11.3%
33 | O=S(=O)(c1ccccc1Cl)N1CCCC(c2nc(-c3cccnc3)no2)C1 (centres undefined) | 2%
34 | CC(C)Cn1c(CN(Cc2ccccc2)Cc2ccccc2)nc2c1c(=O)n(C)c(=O)n2C | 51.7% (active)
35 | CCCc1nc(NCc2ccco2)c(C#N)c2c1COC(C)(C)C2 | -13.3%
36 | CCn1c(C(C)NC(=O)c2ccc(OC)c(OC)c2)nc2ccccc21 (centres undefined) | 5.7%
37 | CCC(c1nnnn1Cc1ccccc1)N(Cc1ccco1)Cc1cc2cc(OC)ccc2[nH]c1=O (centres undefined) | 18%
38 | Cc1ccc2c(c1)c1c3n2CCN(C(=O)CN2CCN(C)CC2)C3CCC1 (centres undefined) | 42.4%
39 | CN(C)C=C1C(=O)c2ccccc2C1=O | 29.6%
40 | Cc1ccc2[nH]c3c(N4CCOCC4)ncnc3c2c1 | 5.1%
41 | COC(=O)c1c(-c2ccc(F)cc2)noc1N | -23.1%
42 | COc1ccc(CN2CCN(C(=O)c3cc(OC)c(OC)c(OC)c3)CC2)cc1OC | -11.1%
43 | COc1ccc2cc3c(N)c(C(=O)NCc4ccco4)sc3nc2c1 | -0.3%
44 | C=C(C)CSc1nc2ncccc2[nH]1 | -0.6%
45 | C=CCOC(=O)C1=C(C)OC(N)=C(C#N)C1c1ccccc1F (centres undefined) | 6.1%
46 | CCc1ccccc1NC(=O)CCc1nc(-c2ccc(C)cc2)no1 | -5.6%

Row | SMILES | cytotoxicity
47 | Cc1c(-c2nc(N)nc(Nc3ccccc3F)n2)oc2ccccc12 | 15%
48 | CCOc1ccc(-c2nnn(CC(=O)Nc3cc(OC)cc(OC)c3)n2)cc1OCC | 8%
49 | COc1ccc(OC)c(S(=O)(=O)n2nnc3ccccc32)c1 | -7%
50 | O/N=C(/Cc1ccccn1)c1ccccc1 | 2%
51 | Cc1ccc(S(=O)(=O)Nc2ccc3nc(N)sc3c2)cc1 | -16.3%
52 | COc1ccccc1NC(=O)N(Cc1ccco1)Cc1cc2c(C)ccc(C)c2[nH]c1=O | 22.4%
53 | COc1ccc(N2CCN(C(c3ccccc3OC)c3nnnn3Cc3ccco3)CC2)cc1 (centres undefined) | -1.6%
54 | O=S(=O)(CCN1CCN(C(c2ccccc2)c2ccccc2)CC1)C(F)(F)F | -0.3%
55 | COc1cc(NC(=O)c2ccco2)c(OC)cc1NC(=O)c1cc(OC)c(OC)c(OC)c1 | 52.3% (active)
56 | COc1ccccc1N1CCN(c2cc(N3CCCC3)nc(C)n2)CC1 | 2.7%
57 | OC(COc1ccccc1)CN1C2=NCCCN2c2ccccc21 (centres undefined) | 4.3%
58 | c1ccc(-c2nc(N3CCCCCC3)nc(-n3ccnc3)n2)cc1 | -19.9%
59 | O=C(c1cc(S(=O)(=O)N2CCOCC2)ccc1F)N1CCN(Cc2ccccc2)CC1 | -2.7%
60 | COc1cc(-c2cc(OC)c3c(C)oc(C)c3c(=O)c2)ccc1O | 38%
61 | O=C(CSc1nnc(C2COc3ccccc3O2)o1)N1CCCc2ccccc21 (centres undefined) | -5.7%
62 | Cn1cc(C(=O)NCCN2CCN(c3cccc(Cl)c3)CC2)c2c3ccccc3n(C)c2c1=O | -12.1%
63 | COc1ccc(OC)c(NC(=O)CSC2=C(C#N)C(c3ccco3)C3=C(CCCC3=O)N2)c1 (centres undefined) | -1.5%
64 | N#Cc1c(/N=C/c2ccco2)oc(-c2ccccc2)c1-c1ccccc1 | 70% (active)
65 | OCCN1CCN(C(c2cccs2)c2ccc3cccnc3c2O)CC1 (centres undefined) | 79.3% (active)
66 | COc1ccc(NC(=O)C2CCCN2S(=O)(=O)c2cccc3cccnc23)c(OC)c1 (centres undefined) | 5.8%
67 | CCOC(=O)c1c(CN2CCN(C)CC2)n(C)c2cc(Br)c(OC)cc12 | -10.2%
68 | CCOc1cc(NC(=O)c2ccco2)c(OCC)cc1NC(=O)Cc1ccc(OC)c(OC)c1 | -12%
69 | COc1ccccc1N1CCN(C(=O)c2cc3c(=O)n(C)c4ccccc4c3n2C)CC1 | 29%
